The text below walks through data of PubChem BioAssay (NCI).

The nature of this assay: NCI Yeast Anticancer Drug Screen. Data for the sgs1 strain (AID 173).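 Further: 0% = growth of vehicle-only control cultures.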 Conditions: S. cerevisiae sgs1 mutant, active compounds read high. The method, then:
Growth inhibition of yeast strains with defined genetic alterations is measured as a screen for potential anti-cancer activity. Selected strains with alterations in DNA damage repair or cell cycle control were exposed to compounds and growth inhibition was measured relative to vehicle treated controls. The strain used in this assay is sgs1

About 79,000 compounds went through this panel and 15% of them were active in at least one assay; those are over-represented in the sample as a whole. Values without a mark were called inactive. The source made the active and inactive calls. No stated cut-off is given here; in the data, active means growth inhibition above about 70%; inactive means the rest.

For the compound `O=[N+]([O-])c1ccc2nc3ccccc3cc2c1`, the growth inhibition was -2% (at 1.2 µM); 13% (at 3.7 µM); 36% (at 11.0 µM); 80% (active) (at 33.0 µM); 97% (active) (at 100.0 µM).
As for `COP(=O)(OC)/C(=C\C1=CN(C(c2ccccc2)(c2ccccc2)c2ccccc2)CN1)NC=O`, the growth inhibition by setting is: (at 1.2 µM) 13%; (at 3.7 µM) 20%; (at 11.0 µM) 12%; (at 33.0 µM) 79% (active); (at 100.0 µM) 97% (active).
The like results for `O=C(/C=C\c1ccc(Cl)cc1Cl)c1cccs1` were, in that order, 0%, 1%, 12%, 33% and 45%.
As for `Cc1ccc(-c2ccc(Nc3c4ccccc4nc4ccccc34)cc2)cn1`, the growth inhibition reads like this: (at 1.2 µM) 3%; (at 3.7 µM) 6%; (at 11.0 µM) 44%; (at 33.0 µM) 94% (active); (at 100.0 µM) 88% (active).
Take `Nc1ccccc1CC(O)C(=O)O` (stereo not given): the growth inhibition by setting is: (at 1.2 µM) -1%; (at 3.7 µM) 1%; (at 11.0 µM) 14%; (at 33.0 µM) 83% (active); (at 100.0 µM) 95% (active).
On to `CCOC(=O)C(NC(=O)c1ccccc1)(N1CCN(c2cc3c(cc2F)c(=O)c(C(=O)O)cn3C2CC2)CC1)C(F)(F)F` (stereo not given), for which the growth inhibition by setting is: (at 1.2 µM) -1%; (at 3.7 µM) 0%; (at 11.0 µM) 3%; (at 33.0 µM) 3%; (at 100.0 µM) 2%.
Turning to `CC(=O)Oc1ccc2c(c1)Cc1cc(N=C3C=CC(=O)O3)ccc1-2`, the growth inhibition was 17% (at 1.2 µM); 56% (at 3.7 µM); 99% (active) (at 11.0 µM); 99% (active) (at 33.0 µM); 96% (active) (at 100.0 µM).
`CCC[CH2][Ge]([CH2]CCC)([CH2]CCC)[O]C(=O)C(OC)c1ccccc1` (stereo not given): the growth inhibition (at 1.2 µM) was -1%; the growth inhibition (at 3.7 µM) is 1%; the growth inhibition (at 11.0 µM) was 11%; the growth inhibition (at 33.0 µM) was 71% (active); the growth inhibition (at 100.0 µM) is 94% (active).
